Laboratory results published in PubChem BioAssay AID430 (Sanford-Burnham Center for Chemical Genomics, 2006).
In all, about 63,000 compounds went through this assay and about 1,100 (1.7%) were called active. The sample holds actives, similar compounds and a random draw of the others, so the mix is not that of the screen. Rule as the data show it: active = cytotoxicity above about 50%; inactive = the rest. Results with a measured potency or affinity are listed apart.

Assay: HPDE-C7 pancreatic duct cell viability loss – fluorescence, HTS (AID 430);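 also: cells exposed to compound for 48 hours before viability readout; 0% = vehicle and 100% = reference cytotoxic drug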
Conditions: HPDE-C7 pancreatic duct cells viability, at 10 µM, stronger effect = higher value

| Structure (SMILES) | cytotoxicity |
| --- | --- |
| OCCN1CCN(C(c2cccs2)c2ccc3cccnc3c2O)CC1 (stereo not given) | 79.3% (active) |
| Oc1ccc(CNc2ccccc2F)c2cccnc12 | -4.7% (inactive) |
| Cc1cc(OCCCCCNCCO)ccc1Cl | 18.7% (inactive) |
| COc1cccc(-c2nnc(NC(=O)c3ccccc3Br)o2)c1 | 22.6% (inactive) |
| O=C(COC(=O)c1n[nH]c2ccccc12)NC(=O)NCc1ccco1 | -1.6% (inactive) |
| COc1ccc(N2CCN(C(=O)c3ccc(-n4nc(C)cc4C)cc3)CC2)cc1 | -4.7% (inactive) |
| COC(=O)C1CCN(C(=O)C(C)Oc2ccc(Cl)cc2Cl)CC1 (stereo not given) | -16.4% (inactive) |
| CCOC(=O)/C=C1\NC(C)(C)Cc2cc(OC)c(O)cc21 | 1.4% (inactive) |
| COc1ccc(C2C(C#N)=C(C)NC3=C2C(=O)c2ccccc23)cc1 (stereo not given) | 55.2% (active) |
| Nc1nc(C(=O)N2CCOCC2)nn1S(=O)(=O)c1ccc(Cl)cc1 | 2.7% (inactive) |
| COc1cccc(N2CCN(Cc3nc4ccccc4c(=O)[nH]3)CC2)c1 | -2.6% (inactive) |
| COc1ccc(C2CC(C(F)(F)F)n3nc(C(=O)Nc4ccc5c(c4)OCO5)cc3N2)cc1 (stereo not given) | -7% (inactive) |
| C=CCn1c(N)c(C(=O)OCCC)c2nc3ccccc3nc21 | 5.2% (inactive) |
| CCOC(=O)c1c(C)c(C(=O)Nc2ccc3c(c2)OCCO3)c(C)n1CC | 17.2% (inactive) |
| COc1cccc(NC2=NC3(CCCCC3)N=C(N)N2)c1 | 3.1% (inactive) |
| CCn1c(N)c(C(=O)NCc2ccco2)sc1=S | -6.5% (inactive) |
| Cc1cccc(OCc2nnc(SCC(=O)N(C(C)C)C(C)C)n2Cc2ccco2)c1C | -16% (inactive) |
| O=C(NCc1ccco1)C1CCN(S(=O)(=O)c2ccc(-n3cnnn3)cc2)CC1 | -7.4% (inactive) |
| COc1cccc(N2CCN(C3CC(=O)N(c4ccc(Cl)c(Cl)c4)C3=O)CC2)c1 (stereo not given) | 1.1% (inactive) |
| CC1CCCN(S(=O)(=O)c2cc(Cl)ccc2Cl)C1 (stereo not given) | -32.2% (inactive) |
| COC(=O)c1sc(NC(=O)COc2ccccc2OC)nc1C | -3% (inactive) |
| CCOc1cccc(C(=O)Nc2cccc(-c3nc4ncccc4o3)c2C)c1 | 4.2% (inactive) |

| Structure (SMILES) | cytotoxicity |
| --- | --- |
| COc1ccc(S(=O)(=O)N2CC(C)N(S(=O)(=O)c3ccc(OC)cc3)CC2C)cc1 (stereo not given) | -4.1% (inactive) |
| COC(=O)c1ccc(Oc2cc(C)nc(-n3nc(C)cc3C)n2)cc1 | 54.2% (active) |
| Cc1ccc(S(=O)(=O)N2CCOCC2)cc1C(=O)O | -13.5% (inactive) |
| CCOC(=O)c1c(NC(C)=O)sc2c(O)c(CN3CCN(CC)CC3)ccc12 | 68% (active) |
| COc1ccc(OCc2nc(N)nc(Nc3cccc(C)c3C)n2)cc1 | -10.3% (inactive) |
| CNc1ccccc1-c1nc2ccccc2n(C)c1=O | 56.7% (active) |
| COc1cccc(-n2nnnc2SCC(=O)c2cc(OC)ccc2OC)c1 | -12.2% (inactive) |
| O=C(CSCc1cccc(Br)c1)N1CCOCC1 | -8.7% (inactive) |
| CC(=O)Nc1ccc(S(=O)(=O)N2CCCc3ccccc32)cc1 | 37.8% (inactive) |
| Cc1cc(C)cc(OCc2nnc(SCC(=O)c3ccc(Br)cc3)o2)c1 | -22.5% (inactive) |
| Cc1ccc(S(=O)(=O)Nc2ccc3c(c2)nc2n3CCN(Cc3ccccc3)C2)cc1 | 10.2% (inactive) |
| Cc1ccc(Nc2oc(C)nc2C#N)cc1 | 2.5% (inactive) |
| CCCCNC(=O)Nc1cc(C(F)(F)F)c[nH]c1=O | 4.6% (inactive) |
| c1coc(CNc2ncnc3sc4c(c23)CCCCC4)c1 | -10.2% (inactive) |
| Cc1c(Br)c(C(F)(F)F)nn1CC(=O)NCC1CCCO1 (stereo not given) | -17.2% (inactive) |
| COc1ccccc1-n1c(SCC(=O)NC(C)(C)C)nnc1-c1ccco1 | 3.2% (inactive) |
| CCOC(=O)N1CCN(C(=O)C2CCCN(S(C)(=O)=O)C2)CC1 (stereo not given) | 2.7% (inactive) |
| COc1ccc(S(=O)(=O)N2CCN(S(=O)(=O)c3ccc4c(c3)OCCO4)CC2)cc1C | -3.8% (inactive) |
| CCc1nc(NCC2CCCO2)c(C#N)c2c1COC(C)(C)C2 (stereo not given) | -11.3% (inactive) |
| CCc1[nH]c(C)c(C(C)=O)c1C | 59.8% (active) |
| COc1ccc(CCN2C(=NC(=O)CCC(=O)O)SC3CS(=O)(=O)CC32)cc1OC (stereo not given) | -11% (inactive) |
| COc1ccccc1NC(=O)C(O)C(O)C(=O)Nc1ccccc1OC (stereo not given) | 6.7% (inactive) |

| Structure (SMILES) | cytotoxicity |
| --- | --- |
| CCC(C)(C)n1nnnc1C(c1cc2cc(OC)ccc2[nH]c1=O)N1CCc2ccccc21 (stereo not given) | 2.6% (inactive) |
| Cc1cc(Nc2nc3c(c(=O)n(C)c(=O)n3C)n2C)n(-c2ccccc2)n1 | -9% (inactive) |
| Cc1cc(C)c(C#N)c(SCC(=O)CC(=O)OC(C)C)n1 | 34.5% (inactive) |
| Cc1ccccc1-c1nnc2s/c(=C\c3ccc(N(C)C)cc3)c(=O)n12 | 2.2% (inactive) |
| CCN(CC)c1ccc(-c2nn3c(-c4cccnc4)nnc3s2)cc1 | 43.2% (inactive) |
| CCOC(=O)N1CCN(S(=O)(=O)c2ccc(F)cc2)CC1 | -1.6% (inactive) |
| Cc1cccc(OCCC(=O)Nc2ccc(S(=O)(=O)N3CCCC3)cc2)c1 | -7% (inactive) |
| CCNc1nc(N2CCCCC2)nc(-n2nnc(C(=O)OCC)c2C)n1 | -22.1% (inactive) |
| O=C(NCc1ccccn1)c1ccc(COc2ccc(Cl)cc2)o1 | 4.2% (inactive) |
| O=C(c1cc(-c2cccs2)on1)N1CCc2ccccc2C1 | 2.3% (inactive) |
| O=C(c1ccco1)N1CCN(Cc2ccc(Cl)cc2)CC1 | -3.7% (inactive) |
| CCOC(=O)COc1cccc2c(=O)n(CC(=O)N3CCc4ccccc43)ccc12 | -7.9% (inactive) |
| COC(=O)c1[nH]c2c(c1C)C(=O)CC(c1ccccc1)C2 (stereo not given) | 45.6% (inactive) |
| OCCOCCN1CCN(C(c2ccccc2)c2ccc(Cl)cc2)CC1 (stereo not given) | 50.4% (active) |
| C=CCOC(=O)C1=C(C)OC(N)=C(C#N)C1c1ccccc1F (stereo not given) | 6.1% (inactive) |
| COc1ccc(/C=N/n2cnnc2SCc2ccccc2)cc1 | 3.5% (inactive) |
| COc1ccccc1N1CCN(C(=O)N2CCOCC2)CC1 | -6.9% (inactive) |
| O=C(Nc1ccc(S(=O)(=O)N2CCCc3ccccc32)cc1)C1CCCO1 (stereo not given) | 3% (inactive) |
| CCOc1cc(C(=O)Nc2nnc(C)s2)cc(OCC)c1OCC | -7.4% (inactive) |
| CCCCOc1ccc(-c2c(C#N)c(N)nc(SCC(N)=O)c2C#N)cc1 | 82.5% (active) |
| O=C(NCCN1CCOCC1)c1ccc(-c2ccccc2)cc1 | 2.5% (inactive) |
